Data: PubChem BioAssay (NCATS)
Unmarked numbers belong to inactive results. Records with an inconclusive call do not appear. Active and inactive are the calls of the source. Unless noted, calls come from the whole dose curve; as a rule, active = well fitted curve in either direction with a large enough effect (not every such curve was filed as active); inconclusive = small, poorly fitted or top-dose-only effect, or another doubt; inactive = flat fitted curve, though single readings scatter.

Legend:
[1] = AP1 Signaling Pathway (AID 357); settings: ME-180 AP-1-bla reporter, EGF-induced, beta-lactamase ratio, 5 h; at 17.2 µM (top of the series) unless noted; note: % is set by controls: 0 for no effect and ±100 for the full control effect
How it was run: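 A ratiometric CCF4 readout (405 nm excitation; 460 and 530 nm emission) quantified AP-1-driven beta-lactamase in ME-180 cells after 5 h with compound and EC50 EGF; AC50 values were derived for activators and inhibitors.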

[2] = NFAT Signaling Pathway (AID 444); settings: Jurkat NFAT-bla M1, carbachol, beta-lactamase ratio, 5 h; at 17.2 µM (top of the series) unless noted;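 note: carbachol stimulus at about its EC50 of 1 µM final; % is set by controls: 0 for no effect and ±100 for the full control effect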
How it was run: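 Jurkat cells with NFAT-driven β-lactamase reporter and co-expressed M1 receptor, stimulated with carbachol (final 1 uM, ~EC50), compound titration, 5 h at 37 °C. CCF4 loaded 1 h at RT; 460/530 nm ratio gave %activity and AC50.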

[3] = Stat Signaling Pathway (AID 446);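 note: ME-180 cervical cancer cells given 40 pM IL-6 alongside compound; SIE-controlled beta-lactamase reporter measured as 460/530 nm FRET emission ratio; % is set by controls: 0 for no effect and ±100 for the full control effect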
How it was run: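 FRET read-out (405 nm excitation, 460/530 nm emission) of a beta-lactamase reporter under a STAT-inducible element in ME-180 cervical carcinoma cells. Cells with compound receive 40 pM IL-6 for 5 h. Values are normalised to AC90 stimulation and AC90 JAK-inhibitor controls.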

[4] = molecular target: Glucocorticoid receptor (Homo sapiens) (UniProt P04150); experiment: GR-GFP Redistribution (AID 450;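 active = compounds whose dose series gives a full or clear partial fitted curve of increased nuclear translocation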; note: potency is the fitted concentration of half-maximal effect); settings: U2OS GR-GFP nuclear translocation, laser cytometry, 2 h
[5] = qHTS Assay for Identification of Small Molecule Agonists for Hypoxia Response Element Signaling Pathway (AID 914; active = well fitted activation curve with a large enough effect in the signal ratio, with a control signal flat, not every such curve was filed as active; the % refers to the signal ratio; note: % of control where 0% means no effect); settings: ME-180 HRE-bla reporter, beta-lactamase ratio, CoCl2, 17 h; activation: stronger effect = higher value
How it was run: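 ME-180 cells carrying an HRE-driven beta-lactamase reporter were treated with compounds in a titration series plus an EC50 level of CoCl2 for 17 h at 37 degrees Celsius; CCF4 readout as the 460nm/530nm ratio gave AC50 values.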

[6] = molecular target: Glucocorticoid receptor (Homo sapiens) (UniProt P04150); experiment: GR-EFC Redistribution (AID 451; calls by dose curve; note: potency is the fitted concentration of half-maximal effect); settings: CHO-K1 GR-EFC translocation, beta-gal luminescence, 2 h
How it was run: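 CHO-K1 cells expressing nuclear EA and GR-ED fragments of b-gal; compounds titrated up to 46 uM final, 2 h at 37 C. GR nuclear translocation read as complemented b-gal luminescence after 1 h RT detection.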

[7] = molecular target: Mitogen-activated protein kinase 10 (Mus musculus) (UniProt Q61831); experiment: JNK3 AlphaScreen Assay (AID 530);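 note: kinase came from lysate of stimulated human HepG2 cells; signal reports phosphorylation of biotinylated GST-cJun 1-79 at Ser73 with 10 µM ATP; % is set by controls: 0 for no effect and ±100 for the full control effect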
How it was run: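 Activity was read by AlphaScreen after JNK3-containing HepG2 lysate (cytokine pre-activated) phosphorylated biotinylated GST-cJun with 10 uM ATP at room temperature. Phospho-Ser73 cJun antibody with Protein-A acceptor beads provided detection.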

[8] = molecular target: 3',5'-cyclic-AMP phosphodiesterase 4B (Homo sapiens) (UniProt Q07343); experiment: qHTS Assay for Inhibitors of PDE-IV (AID 607; active = well fitted activation curve with a large enough effect in the main read-out, with a control signal flat, not every such curve was filed as active; note: % of control where 0% means no effect)
How it was run: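 Cell-based read-out of cAMP via a modified cyclic nucleotide-gated channel and membrane potential dye (535/590 nm) in HEK293 cells expressing PDE4 endogenously. Compounds tested up to 22.9 uM final; 100 uM RO 20-1724 reference.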

[9] = molecular target: Guanine nucleotide-binding protein G(i) subunit alpha-1 (Homo sapiens) (UniProt P63096); experiment: qHTS Assay for Inhibitors of RGS12 GoLoco Motif Activity (Green Fluorophore) (AID 879; active = well fitted curve in the direction sought with a large enough effect; an effect the other way counts as inactive or inconclusive;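 note: 0% = labeled peptide with Gαi1 and full inhibition = labeled peptide alone without protein; negative values mean loss of peptide binding seen as reduced polarization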)
How it was run: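 A drop in FITC polarization marked displacement of the FITC-tagged RGS12 GoLoco peptide (10 nM) from Gαi1 (50 nM). Compounds were incubated 10 min at room temperature in Tris pH 7.5 buffer containing 150 mM NaCl, 0.1 mM GDP and 0.05% NP40; unlabeled peptide titration served as control.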

[10] = qHTS Assay for Identification of Small Molecule Agonists for Thrombopoietin (TPO) Signaling Pathway (AID 917; active = well fitted curve in the direction sought with a large enough effect; an effect the other way counts as inactive or inconclusive; note: % is set by controls: 0 for no effect and ±100 for the full control effect)
How it was run: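 Human TPO receptor–transfected Ba/F3 cells (murine, IL-3-dependent) in IL-3-deficient medium; compounds plus TPO at EC50, 26 pM final; 24 hrs, 37 C; GpIIb-luciferase luminescence after 10 min RT detection.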

[11] = molecular target: Muscarinic acetylcholine receptor M1 (Rattus norvegicus) (UniProt P08482); experiment: qHTS Assay for Antagonists of Acetylcholine Muscarinic M1 Receptor: Kinetic Measurement of Intracellular Calcium Response (AID 943; active = well fitted curve in the direction sought with a large enough effect; an effect the other way counts as inactive or inconclusive; note: potency is the fitted concentration of half-maximal effect; nearly all actives have a fitted effect of over 75% in size)
How it was run: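 Antagonism measured as reduction of carbachol-evoked (EC80, 100 nM final) calcium flux in rat M1-CHO cells after 10 min compound exposure. Fluo-4 signal read kinetically; ratio of maximal to basal fluorescence.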

[12] = molecular target: Muscarinic acetylcholine receptor M1 (Rattus norvegicus) (UniProt P08482); experiment: qHTS Assay for Antagonists of Acetylcholine Muscarinic M1 Receptor: Measurement of IP-One Response (AID 944; active = well fitted curve in the direction sought with a large enough effect; an effect the other way counts as inactive or inconclusive; note: nearly all actives have a fitted effect of over 75% in size)
How it was run: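 IP1 accumulation measured via TR-FRET between d2-IP1 and Eu-cryptate anti-IP1 antibody after carbachol (200 nM, EC80) stimulation for 30 min; rat M1-transfected CHO cells received compound 10 min before agonist.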

[13] = molecular target: Pyruvate kinase PKM (Homo sapiens) (UniProt P14618); experiment: qHTS Assay for Activators of Human Muscle Pyruvate Kinase (AID 954; active = well fitted curve in the direction sought with a large enough effect, not every such curve was filed as active;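 note: 0% = uninhibited enzyme and -100% = no enzyme or full thiadiazolimine inhibition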)
How it was run: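 ATP production by PKM2 detected via luciferase luminescence after 1 h room-temperature reaction (0.1 nM enzyme, PEP at Km 0.5 mM, ADP 0.1 mM, pH 7.2 imidazole buffer). Inhibition scaled to no-enzyme control; activation referenced to 0.3 nM enzyme wells.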

[14] = molecular target: Alpha-galactosidase (Coffea arabica) (UniProt Q42656); experiment: Counterscreen for Glucocerebrosidase Inhibitors: qHTS Assay for Coffee Bean alpha-Galactosidase at pH 4.5 (AID 957; active = well fitted curve in the direction sought with a large enough effect; an effect the other way counts as inactive or inconclusive;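 note: plate controls were enzyme alone for no effect and no enzyme for full effect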)
How it was run: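 Fluorogenic qHTS at pH 4.5 (citrate buffer with Tween-20): 2 nM enzyme, 80 uM 4-MU-alpha-galactoside substrate, compound titrated 0.7 nM to 77 uM, 20 min room temperature. Glycine/NaOH stop; 4-MU read Ex 365/Em 440; Hill-equation AC50 against no-enzyme and enzyme controls.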

[15] = molecular target: Alpha-galactosidase A (Homo sapiens) (UniProt P06280); experiment: Counterscreen for Glucocerebrosidase Inhibitors: qHTS Assay for Human alpha-Galactosidase at pH 4.5 (AID 992; active = well fitted curve in the direction sought with a large enough effect; an effect the other way counts as inactive or inconclusive; note: 0% is about no effect)
How it was run: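 Fluorogenic 1536-well qHTS at pH 4.5 (citrate, Tween-20): 2 nM enzyme, 80 uM 4-MU-alpha-galactoside, 20 min room temperature, NaOH/glycine stop. Titration 0.7 nM to 77 uM, data normalized to no-enzyme and full-activity controls, Hill-fitted AC50.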

[16] = molecular target: alpha-glucosidase (Oryza sativa, rice) (UniProt Q653V4); experiment: Counterscreen for Glucocerebrosidase Inhibitors: qHTS Assay for Rice alpha-Glucosidase at pH 5.0 (AID 997; active = well fitted curve in the direction sought with a large enough effect; an effect the other way counts as inactive or inconclusive;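 note: 0% = full activity with enzyme and -100% = basal without enzyme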)
How it was run: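 Endpoint fluorogenic assay at pH 5.0: compounds (0.7 nM to 77 uM) titrated against 4 nM rice enzyme and 400 uM 4-MU-alpha-glucoside for 20 min at room temperature; NaOH/glycine stop, read ex 365/em 440 nm, Hill-fitted AC50.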

[17] = molecular target: Alpha-galactosidase (Coffea arabica) (UniProt Q42656); experiment: Counterscreen for Glucocerebrosidase Inhibitors: qHTS Assay for Coffee Bean alpha-Galactosidase at pH 5.9 (AID 998; active = well fitted curve in the direction sought with a large enough effect; an effect the other way counts as inactive or inconclusive;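 note: plate controls were uninhibited enzyme for no effect and no-enzyme basal signal for full effect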)
How it was run: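 Enzyme 2 nM + cpd (0.7 nM–77 uM titration) + 4-MU-alpha-Gal 80 uM, pH 5.9 citrate/Tween-20, RT 20 min, NaOH/glycine stop pH 10, fluor 365/440. Normalized to no-enzyme and full-activity controls; Hill-fit AC50.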

Glucocorticoid receptor (Homo sapiens), sequence (P04150 whole entry, looked up, the tested form may be a part): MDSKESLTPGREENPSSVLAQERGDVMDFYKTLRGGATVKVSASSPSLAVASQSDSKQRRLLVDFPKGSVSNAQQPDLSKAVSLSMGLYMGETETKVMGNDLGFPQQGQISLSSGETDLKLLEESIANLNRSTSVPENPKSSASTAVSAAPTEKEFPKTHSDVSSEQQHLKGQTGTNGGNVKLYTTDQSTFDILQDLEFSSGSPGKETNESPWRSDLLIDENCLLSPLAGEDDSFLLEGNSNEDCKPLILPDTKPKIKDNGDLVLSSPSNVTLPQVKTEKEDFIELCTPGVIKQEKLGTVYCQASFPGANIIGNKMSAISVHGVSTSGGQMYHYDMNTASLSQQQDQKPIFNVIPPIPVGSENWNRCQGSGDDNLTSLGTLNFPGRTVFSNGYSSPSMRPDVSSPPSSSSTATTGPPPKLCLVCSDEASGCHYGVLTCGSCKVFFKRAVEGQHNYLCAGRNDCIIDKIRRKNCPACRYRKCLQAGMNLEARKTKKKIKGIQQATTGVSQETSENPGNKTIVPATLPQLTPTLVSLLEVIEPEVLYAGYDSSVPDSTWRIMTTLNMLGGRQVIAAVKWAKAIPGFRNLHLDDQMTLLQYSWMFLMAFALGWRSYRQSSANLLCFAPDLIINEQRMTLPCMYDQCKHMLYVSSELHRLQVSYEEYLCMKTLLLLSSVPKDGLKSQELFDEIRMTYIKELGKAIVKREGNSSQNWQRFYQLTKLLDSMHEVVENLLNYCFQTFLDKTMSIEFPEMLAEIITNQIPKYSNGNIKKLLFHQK
Alpha-galactosidase (Coffea arabica), sequence (Q42656 whole entry, looked up): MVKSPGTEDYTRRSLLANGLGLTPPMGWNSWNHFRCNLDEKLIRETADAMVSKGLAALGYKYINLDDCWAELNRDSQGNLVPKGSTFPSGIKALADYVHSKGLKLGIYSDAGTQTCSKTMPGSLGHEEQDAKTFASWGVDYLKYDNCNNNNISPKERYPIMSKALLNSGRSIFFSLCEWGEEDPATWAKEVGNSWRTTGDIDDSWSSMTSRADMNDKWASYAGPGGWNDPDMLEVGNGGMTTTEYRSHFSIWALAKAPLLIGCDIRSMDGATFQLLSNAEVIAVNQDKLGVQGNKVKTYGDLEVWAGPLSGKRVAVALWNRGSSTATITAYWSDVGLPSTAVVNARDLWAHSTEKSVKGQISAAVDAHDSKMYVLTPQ
3',5'-cyclic-AMP phosphodiesterase 4B (Homo sapiens), sequence (Q07343 whole entry, looked up): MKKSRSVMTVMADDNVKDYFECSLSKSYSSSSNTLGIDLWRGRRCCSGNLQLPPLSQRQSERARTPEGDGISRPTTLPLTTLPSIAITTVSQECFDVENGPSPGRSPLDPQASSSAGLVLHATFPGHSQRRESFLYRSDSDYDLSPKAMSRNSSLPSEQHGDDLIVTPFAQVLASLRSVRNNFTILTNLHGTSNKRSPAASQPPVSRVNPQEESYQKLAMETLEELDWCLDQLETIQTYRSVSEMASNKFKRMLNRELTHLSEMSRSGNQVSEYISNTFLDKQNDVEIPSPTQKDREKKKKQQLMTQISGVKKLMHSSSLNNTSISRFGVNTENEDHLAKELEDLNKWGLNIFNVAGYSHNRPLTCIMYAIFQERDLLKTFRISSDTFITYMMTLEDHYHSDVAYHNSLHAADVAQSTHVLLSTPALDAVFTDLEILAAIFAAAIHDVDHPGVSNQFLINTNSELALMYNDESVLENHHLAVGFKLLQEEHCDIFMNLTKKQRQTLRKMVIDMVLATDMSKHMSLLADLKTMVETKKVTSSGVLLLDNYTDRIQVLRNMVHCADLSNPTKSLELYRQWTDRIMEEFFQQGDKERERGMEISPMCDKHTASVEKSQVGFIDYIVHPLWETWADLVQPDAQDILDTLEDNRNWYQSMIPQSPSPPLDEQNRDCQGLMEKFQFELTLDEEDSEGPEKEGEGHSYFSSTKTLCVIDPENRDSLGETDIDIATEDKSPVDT
Muscarinic acetylcholine receptor M1 (Rattus norvegicus), sequence (P08482 whole entry, looked up): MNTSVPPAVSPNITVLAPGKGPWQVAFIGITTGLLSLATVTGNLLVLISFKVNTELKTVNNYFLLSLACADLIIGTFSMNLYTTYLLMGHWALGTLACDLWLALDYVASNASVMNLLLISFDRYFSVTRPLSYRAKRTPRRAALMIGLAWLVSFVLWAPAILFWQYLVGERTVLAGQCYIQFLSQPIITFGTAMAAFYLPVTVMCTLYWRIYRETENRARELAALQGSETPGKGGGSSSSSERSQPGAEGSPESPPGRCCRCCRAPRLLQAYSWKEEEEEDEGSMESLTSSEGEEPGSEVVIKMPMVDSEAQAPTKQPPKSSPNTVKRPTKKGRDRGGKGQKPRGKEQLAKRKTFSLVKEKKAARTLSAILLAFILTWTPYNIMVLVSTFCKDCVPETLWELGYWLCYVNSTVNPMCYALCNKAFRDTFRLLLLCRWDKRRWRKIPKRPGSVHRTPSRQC
Guanine nucleotide-binding protein G(i) subunit alpha-1 (Homo sapiens), sequence (P63096 whole entry, looked up): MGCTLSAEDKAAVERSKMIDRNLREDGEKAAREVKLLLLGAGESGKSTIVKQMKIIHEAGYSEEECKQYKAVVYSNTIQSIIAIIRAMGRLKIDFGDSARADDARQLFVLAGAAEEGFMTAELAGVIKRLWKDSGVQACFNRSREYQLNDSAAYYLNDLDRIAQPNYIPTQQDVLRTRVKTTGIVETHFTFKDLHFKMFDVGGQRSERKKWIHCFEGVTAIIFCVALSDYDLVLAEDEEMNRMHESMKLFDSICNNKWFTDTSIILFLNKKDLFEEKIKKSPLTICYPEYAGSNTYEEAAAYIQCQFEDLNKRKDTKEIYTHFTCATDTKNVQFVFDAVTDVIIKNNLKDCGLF
Alpha-galactosidase A (Homo sapiens), sequence (P06280 whole entry, looked up): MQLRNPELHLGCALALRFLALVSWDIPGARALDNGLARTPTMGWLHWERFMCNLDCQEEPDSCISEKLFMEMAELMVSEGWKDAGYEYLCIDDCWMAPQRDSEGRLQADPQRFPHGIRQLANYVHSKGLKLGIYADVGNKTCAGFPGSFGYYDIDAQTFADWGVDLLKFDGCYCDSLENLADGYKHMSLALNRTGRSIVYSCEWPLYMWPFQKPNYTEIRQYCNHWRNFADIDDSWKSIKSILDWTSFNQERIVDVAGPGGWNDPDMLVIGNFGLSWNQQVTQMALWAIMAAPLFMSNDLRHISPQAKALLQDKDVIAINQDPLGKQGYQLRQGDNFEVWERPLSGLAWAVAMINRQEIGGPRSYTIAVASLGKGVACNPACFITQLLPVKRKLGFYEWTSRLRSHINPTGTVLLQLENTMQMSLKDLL
Pyruvate kinase PKM (Homo sapiens), sequence (P14618 whole entry, looked up): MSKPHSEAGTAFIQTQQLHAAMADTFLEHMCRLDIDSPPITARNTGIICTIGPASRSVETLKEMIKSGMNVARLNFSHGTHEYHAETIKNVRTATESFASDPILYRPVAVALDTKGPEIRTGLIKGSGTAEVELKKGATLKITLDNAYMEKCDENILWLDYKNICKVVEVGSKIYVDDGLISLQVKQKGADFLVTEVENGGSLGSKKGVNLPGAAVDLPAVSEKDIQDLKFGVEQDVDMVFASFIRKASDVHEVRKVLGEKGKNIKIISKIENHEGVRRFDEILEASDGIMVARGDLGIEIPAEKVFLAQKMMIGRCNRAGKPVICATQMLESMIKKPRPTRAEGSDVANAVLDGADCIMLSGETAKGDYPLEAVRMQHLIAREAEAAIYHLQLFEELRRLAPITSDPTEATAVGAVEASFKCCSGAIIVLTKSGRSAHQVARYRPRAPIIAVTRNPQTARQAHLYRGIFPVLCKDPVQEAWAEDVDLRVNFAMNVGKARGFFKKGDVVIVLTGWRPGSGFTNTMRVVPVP

With `CNCCc1nc(N)n[nH]1` the activity change, negative = inhibition [1] was 16.9%, the activity change, negative = inhibition [2] was -10.7% and the outcome [3] was “inactive”. For the same compound, the Potency [4] was greater than 20.6 µM and the activation [5] was 12.1%.

For `CC1(C)CC(=O)C(C=NCCN2CCN(C(=O)Cc3ccc(F)cc3)CC2)=C(O)C1`, the activity change, negative = inhibition [1] was -0.912%, the outcome [3] was “inactive” and the Potency [4] was greater than 20.6 µM.

In the case of `O=c1[nH]c(=O)n(Cc2ccco2)c(O)c1C=NCCN1CCOCC1`, the activity change, negative = inhibition [1] is reported as 12.8%, the outcome [3] is reported as “inactive” and the Potency [4] is reported as greater than 20.6 µM.

With `C/C(Cl)=C/CC1(CN2CCCC2=O)C(=O)NC(=O)NC1=O` the activity change, negative = inhibition [1] was -3.48%, the activity change, negative = inhibition [2] was 1.12% and the outcome [3] was “inactive”. The Potency [4] was greater than 20.6 µM and the activation [5] was 3.38%.

For `O[C@@H]1CCCC[C@H]1N1CCC(c2ccccc2)CC1`, the activity change, negative = inhibition [1] was -6.58% [at 38 µM], the activity change, negative = inhibition [2] was -6.89% [at 38 µM] and the outcome [3] was “inactive”. The Potency [4] was greater than 46 µM, the Potency [6] was greater than 46 µM and the outcome [7] was “inactive”. For the same compound, the outcome [8] was “inactive”, the Potency [9] was “inactive” and the outcome [10] was “inactive”. For the same compound, the Potency [11] was 14.1 µM (active), the Potency [12] was “inactive” and the outcome [13] was “inactive”. The outcome [14] was “inactive”, the outcome [15] was “inactive” and the outcome [16] was “inactive”. The outcome [17] was “inactive”.

For `CC1=C(C(=O)OC(C)C)[C@]2(C(=O)N(CC(N)=O)c3ccccc32)C(C#N)=C(N)O1`, the activity change, negative = inhibition [1] was 16.8%, the activity change, negative = inhibition [2] was -13.4% and the outcome [3] was “inactive”. It also gave a Potency [4] greater than 20.6 µM and an activation [5] of -4.16%.

In the case of `CCCCc1nc2ccccc2c(=O)n1-c1ccccc1O`, the activity change, negative = inhibition [1] is reported as -4.36%, the outcome [3] is reported as “inactive” and the Potency [4] is reported as greater than 20.6 µM.

For `CC(C)(C)c1ccc(O)c(C[N+](C)(C)C)c1`, the activity change, negative = inhibition [1] was -0.0649% [at 7.69 µM], the activity change, negative = inhibition [2] was -16.5% [at 7.69 µM] and the outcome [3] was “inactive”. For the same compound, the Potency [4] was greater than 46 µM, the Potency [6] was greater than 9.22 µM and the activity change, negative = inhibition [7] was -0.903% [at 11.4 µM]. For the same compound, the outcome [8] was “inactive”.

With `CC1CCC(C(C)C)C(OP(N)(=O)c2ccccc2)C1` (stereo not drawn) the activity change, negative = inhibition [1] was -1.85%, the activity change, negative = inhibition [2] was 16.1% and the outcome [3] was “inactive”. The Potency [4] was greater than 20.6 µM and the activation [5] was -7.02%.

In the case of `CCN(CC)CCCNC(=O)c1c(O)c2ccccc2n(Cc2ccccc2)c1=O`, the activity change, negative = inhibition [1] is reported as 27.1%, the outcome [3] is reported as “inactive” and the Potency [4] is reported as greater than 20.6 µM.

For `C=CCn1c(O)c(C=Nc2ccc(N(CC)CC)cc2)c(=O)[nH]c1=O`, the activity change, negative = inhibition [1] was -13.2%, the outcome [3] was “inactive” and the Potency [4] was greater than 20.6 µM.

With `COCCOC(=O)C1=C(N)Oc2c(c(=O)oc3ccccc23)[C@@]12C(=O)Nc1ccccc12` the activity change, negative = inhibition [1] was 10.2%, the activity change, negative = inhibition [2] was -5.71% and the outcome [3] was “inactive”. The Potency [4] was greater than 20.6 µM and the activation [5] was -0.572%.

For `C=CCOC(=O)C1=C(C)OC(N)=C(C#N)C12C(=O)N(CN1CCOCC1)c1ccccc12` (stereo not drawn), the activity change, negative = inhibition [1] was 2.42%, the outcome [3] was “inactive” and the Potency [4] was greater than 20.6 µM.

For `C[N+]1(C)[C@@H]2CC(OC(=O)[C@@H](CO)c3ccccc3)C[C@@H]1[C@H]1O[C@H]12` (stereo partly drawn), the Potency [6] was greater than 9.22 µM and the activity change, negative = inhibition [7] was 0.144% [at 11.4 µM].
